From PubChem BioAssay (NCATS) come the findings set out here.

Each structure is given as a SMILES string. Results filed as inconclusive are left out. Activity calls are given as the source filed them. Unless noted, calls follow the shape of the dose curve; as a rule, active = well fitted inhibition curve with a large enough effect; inconclusive = small, poorly fitted or top-dose-only effect; inactive = no such curve, though single readings can be large or run the other way.

A short description of test [1]: qHTS profiling of the MIPE4 collection as inhibitors of Plasmodium falciparum (DD2) proliferation (AID 743345; call rule not given here). The note with it: P. falciparum Dd2 in erythrocytes, SYBR Green DNA, 72 h; at 28.5 µM (top of the series) unless noted. In outline: (§1)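 Parasite DNA was quantified by SYBR Green I fluorescence (ex 485, em 535 nm) after overnight lysis in saponin/Triton buffer at room temperature. Cultures at 0.3% parasitemia and 2.5% hematocrit were first exposed to compound for 72 h at 37 C; signals were normalised to artemisinin (0.29 uM) and vehicle wells.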

Test [2] is described as follows: qHTS profiling of the MIPE4 collection as inhibitors of Plasmodium falciparum (DD2) proliferation (Rep 2) (AID 743346; call rule not given here). The note with it: P. falciparum Dd2 in erythrocytes, SYBR Green DNA, 72 h; at 28.5 µM (top of the series) unless noted. In short, it runs like this:
as §1
Background: In qHTS, concentration-response curves come from the screen itself.

Test [3] is described as follows: High-throughput drug toxicity screening in the BPDCN cell line Gen2.2 (AID 1224824; call rule not given here;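 also: cells exposed to compounds for 48 h before reading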). As to conditions: Gen2.2 BPDCN cells; at 45.8 µM (top of the series) unless noted. In outline: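 Gen2.2 cells (500/well) in phenol red-free RPMI with 10% FBS were exposed to compounds for 48 h at 37 °C, 5% CO2. Viability was read by CellTiter-Glo luminescence and normalized to DMSO (100%) and 9.2 uM bortezomib (0%).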

Test [4] can be described thus: High-throughput drug toxicity screening in the BPDCN cell line Cal-1 (AID 1224825; call rule not given here). As to conditions: Cal-1 BPDCN cell viability, qHTS; at 45.8 µM (top of the series) unless noted. In outline:
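Viability of the BPDCN line Cal-1 is measured as ATP-based luminescence (CellTiter-Glo) following 48 h incubation with compounds. Percent activity uses DMSO-treated wells as 100% and 9.2 uM bortezomib as 0%.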

The nature of test [5]: qHTS assay for measurement of the activity of small molecule inhibitors on Zika virus induced Caspase-3 activity in human iPSC derived neural progenitor cells (hNPCs) (AID 1224857). Also: % of control where 0% means no effect; nearly all actives have a fitted effect of over 65% in size. In outline: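 Human iPSC-derived neural progenitor cells pretreated 1 hr with compounds, then infected with Zika virus (2 FFU/cell) for 6 hours at 37 C. Caspase-3/7 measured by Caspase-Glo luminescence; % inhibition calculated from induction scaled to uninfected (0%) and infected (100%) wells.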

A short description of test [6]: qHTS assay for measurement of the activity of small molecule inhibitors on Zika virus induced Caspase-3 activity in human astrocytoma cells (AID 1224859).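 Also: plate controls were ZIKV-infected untreated cells for no effect and uninfected cells for full effect.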 In outline: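 SNB-19 astrocytoma cells, 250/well, pretreated 1 h with compounds, then Zika virus at 2 FFU/cell for 6 h at 37 C; Caspase-Glo 3/7 luminescence after 30 min; percent inhibition normalised to uninfected and infected controls.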

Test [7] is described as follows: qHTS Screen of the MIPE 4.0 Collection Against Ewings Sarcoma (TC71) (AID 1259253). Also: nearly all actives have a fitted effect of over 40% in size. Also: potency is read from the fitted curve at half-maximal effect. In outline: (§2)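 Measured: ATP luminescence (CellTiter-Glo) 10 min after reagent addition, following 48 h drug treatment. Relative luciferase units converted to percent activity, with no-cell wells as full and DMSO wells as zero inhibition.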
Test [8] in a line: qHTS Screen of the MIPE 4.0 Collection Against Ewings Sarcoma (EW8) (AID 1259255). Also: nearly all actives have a fitted effect of over 35% in size. Also: potency is read from the fitted curve at half-maximal effect.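 As to viability: 100% = DMSO-treated cells and 0% = medium-only wells without cells.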 In outline: as §2
Test [9] in a line: qHTS profiling of the MIPE4 collection as inhibitors of Plasmodium falciparum (HB3) proliferation (AID 743347; call rule not given here;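 also: plate controls were DMSO vehicle wells for no effect and artemisinin wells for full effect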). The note with it: P. falciparum HB3 in erythrocytes, SYBR Green DNA, 72 h; at 28.5 µM (top of the series) unless noted. In short, it runs like this:
as §1

Test [10] is described as follows: qHTS Screen of the MIPE 4.0 Collection Against Ewings Sarcoma (RDES) (AID 1259252). Also: nearly all actives have a fitted effect of over 35% in size. Also: potency is read from the fitted curve at half-maximal effect. In outline:
as §2

For the compound `FC(F)c1nc2ccccc2n1-c1nc(N2CCOCC2)nc(N2CCOCC2)n1`, the parasite growth remaining, % of DMSO control (lower = more inhibition) in test [1] amounted to 7.94%. Also, the parasite growth, % of control (lower = inhibition) in test [2] is 8.19%. In addition, the cell viability, % of control (lower = more cytotoxic) in test [3] amounted to 9.88%. Moreover, in test [4], the viability (% of control) came to 37.8%. Further, the Potency entry in [5] and in [6] was “inactive” throughout. Besides, the Potency in test [7] was 0.59 µM (active); in test [8] it was 3.72 µM (active).
In [2], `Cc1ccc(O)c(C(CCN(C(C)C)C(C)C)c2ccccc2)c1` (stereo not given) displayed a parasite growth, % of control (lower = inhibition) of 10.4%. Moreover, the growth, % of control in test [9] was 19.1%. For the same compound, in test [3], the cell viability, % of control (lower = more cytotoxic) turned out to be 239%. In addition, the viability (% of control) in [4] is 103%. For the same compound, the Potency result in test [5], in test [6], in [10], in test [7] and in test [8] was “inactive” in each case.
In the case of `CC(C=CC=C(C)C=CC1=C(C)CCCC1(C)C)=CC=CC=C(C)C=CC=C(C)C=CC1=C(C)CCCC1(C)C`, the parasite growth remaining, % of DMSO control (lower = more inhibition) in [1] worked out at 92.7%. In addition, the parasite growth, % of control (lower = inhibition) in test [2] is 28.1%. In test [9], this compound came in with a growth, % of control of 7.95%. Moreover, the cell viability, % of control (lower = more cytotoxic) in test [3] stood at 8%. Further, in test [4], the viability (% of control) was found to be 10%. Moreover, the Potency result in [5] and in [6] was “inactive” each time. Besides, the Potency is 8.33 µM (active) in [10], 18.7 µM (active) in test [7] and 14.8 µM (active) in test [8].
`FC(F)(F)c1ccc(Nc2nc3ccc(Oc4ccnc(-c5ncc(C(F)(F)F)[nH]5)c4)cc3[nH]2)cc1` registered a parasite growth remaining, % of DMSO control (lower = more inhibition) in [1] of 48.6%. The parasite growth, % of control (lower = inhibition) in [2] was determined as 15.3%. In [9], the growth, % of control was 7.1%. Besides, in [3], the cell viability, % of control (lower = more cytotoxic) came out at 14.5%. The viability (% of control) in test [4] is 24.9%. The Potency result in test [5] and in [6] was “inactive” in each case. The Potency was 11.8 µM (active) in test [10], 13.2 µM (active) in test [7] and 11.8 µM (active) in test [8].
Take `C[N+](C)([O-])CCNc1ccc(NCC[N+](C)(C)[O-])c2c1C(=O)c1c(O)ccc(O)c1C2=O`: the parasite growth remaining, % of DMSO control (lower = more inhibition) in [1] is 13.5%. Also, in test [3], the cell viability, % of control (lower = more cytotoxic) amounted to 105%. For the same compound, in test [4], the viability (% of control) was 19.7%. The Potency result in [5] and in [6] was “inactive” each time. In addition, the values for the Potency in test [7] and in test [8] were 16.6 µM (active) and 20.9 µM (active), respectively.
In [1], `CC(C)NC[C@@H](C(=O)N1CCN(c2ncnc3c2[C@H](C)C[C@H]3O)CC1)c1ccc(Cl)cc1` returned a parasite growth remaining, % of DMSO control (lower = more inhibition) of 64.9%. Besides, the parasite growth, % of control (lower = inhibition) in test [2] is 5.81%. The compound also registered a growth, % of control in [9] of 2.94%. Also, the cell viability, % of control (lower = more cytotoxic) in [3] stood at 1.71%. Besides, the viability (% of control) in test [4] came to 1.88%. Further, the Potency entry in test [5] and in test [6] was “inactive” each time. Besides, the Potency in [7] is 11.8 µM (active); in test [8], 1.66 µM (active).
Turning to `CC[C@H](CC[C@@H](C)[C@H]1CC[C@H]2[C@@H]3CC=C4C[C@@H](O)CC[C@]4(C)[C@@H]3CC[C@]12C)C(C)C`, the growth, % of control in test [9] was 100%. Further, the cell viability, % of control (lower = more cytotoxic) in [3] is 114%. For the same compound, the viability (% of control) in test [4] was found to be 107%. The Potency entry in test [5], in test [6], in [10], in test [7] and in test [8] was “inactive” each time.
The compound `C=CC(=O)Nc1ccc2ncnc(Nc3ccc(OCc4cccc(F)c4)c(Cl)c3)c2c1` came in with a parasite growth remaining, % of DMSO control (lower = more inhibition) in test [1] of 19.9%. In test [2], this compound came in with a parasite growth, % of control (lower = inhibition) of 16.4%. This compound also yielded a growth, % of control in test [9] of 5.29%. Also, in test [3], the cell viability, % of control (lower = more cytotoxic) amounted to 13%. Also, in test [4], the viability (% of control) came to 2.97%. For the same compound, the Potency entry in test [5] and in [6] was “inactive” throughout. In addition, the results for the Potency in test [7] and in [8] were 1.18 µM (active) and 2.09 µM (active), respectively.
In test [1], `C[C@H](NC(=O)C(C#N)=Cc1cccc(Br)n1)c1ccccc1` registered a parasite growth remaining, % of DMSO control (lower = more inhibition) of 86.2%. The parasite growth, % of control (lower = inhibition) in test [2] came out at 33.4%. Further, the growth, % of control in [9] came out at 22%. Besides, the cell viability, % of control (lower = more cytotoxic) in [3] was found to be 5.54%. Further, in test [4], the viability (% of control) was 4.37%. The Potency result in [5] and in test [6] was “inactive” in each case. The results for the Potency in test [10], in [7] and in [8] were 16.6 µM (active), 20.9 µM (active) and 16.6 µM (active), respectively.
